13 compounds from PubChem BioAssay (NCATS) can be followed below.

Records with an inconclusive call do not appear. Values without a mark were called inactive. The source made the active and inactive calls. Calls come from the whole dose curve; as a rule, active = well fitted curve in the direction sought with a large enough effect; inconclusive = small, poorly fitted or top-dose-only effect, or another doubt; inactive = no such curve, though single readings can be large; an effect the other way counts as inactive or inconclusive.

Assay [1] deals with CRL-7250. Description: Cytotoxic Profiling of Annotated Libraries Using Quantitative High-Throughput Screening (AID 1296008). For max response: % is set by controls: 0 for no effect and ±100 for the full control effect. Note: nearly all actives have a fitted effect of over 60% in size. Note: potency is the fitted concentration of half-maximal effect. Conditions: Five cell lines viability, CellTiter-Glo ATP luminescence, 48-72 h; max response: stronger effect = lower value. An outline of the steps:
(§1)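 Compounds were pin-transferred onto cells and incubated 48 or 72 hr at 37 degree Celsius, 95% humidity. CellTiter-Glo was added, plates sat 10 min at room temperature, then ATP-coupled luminescence was imaged as the viability read-out.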
(In ATP-based viability assays light output follows the ATP content of the culture.)

The test system of assay [2] is HEK293. The assay is described as above. The following applies: Five cell lines viability, CellTiter-Glo ATP luminescence, 48-72 h; max response: stronger effect = lower value. In short, it runs like this:
as §1

The subject of assay [3] is HaCat. The assay is described as above. Conditions: Five cell lines viability, CellTiter-Glo ATP luminescence, 48-72 h; max response: stronger effect = lower value. In short, it runs like this:
as §1

The subject of assay [4] is KB-3-1. The assay is described as above. Conditions: Five cell lines viability, CellTiter-Glo ATP luminescence, 48-72 h; max response: stronger effect = lower value. An outline of the steps:
as §1

In assay [5] the test system is NIH3T3. The assay is described as above. The following applies: Five cell lines viability, CellTiter-Glo ATP luminescence, 48-72 h; max response: stronger effect = lower value. An outline of the steps:
as §1

Assay [6] deals with HACAT. Description: qHTS assay to identify novel small-molecules to repurpose for Merkel cell carcinoma treatment (AID 1296009). Note: nearly all actives have a fitted effect of over 60% in size. The following applies: MCC and control cell lines, CellTiter-Glo viability, 72 h; at 44.8 µM (top of the series) unless noted. An outline of the steps: (§2)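 Cells exposed to NPC (8-point) and MIPE (11-point) compound dilutions for 72 hr at 37 degree celsius; viability read by CellTiter-Glo luminescence, normalized to no-cell and DMSO in-plate controls.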

In assay [7] the test system is NIH3T3. The assay is described as above. Conditions: MCC and control cell lines, CellTiter-Glo viability, 72 h; at 44.8 µM (top of the series) unless noted. In short, it runs like this:
as §2

For assay [8], the system named is C33A. Description: Primary qHTS to identify gynecologic anti-cancer compounds using libraries of approved drugs and bioactive compounds (AID 1345084). Note: % is set by controls: 0 for no effect and ±100 for the full control effect; nearly all actives have a fitted effect of over 55% in size. Conditions: Gynecologic cancer cell panel viability, ATPlite luminescence, 48 h; series mostly up to 57.5 µM. An outline of the steps: (§3)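 In this quantitative HTS, cell killing is estimated from loss of ATP-dependent luciferase light. Cells see five compound concentrations over a 48 h exposure.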

The test system of assay [9] is CAOV3. The assay is described as above. The following applies: Gynecologic cancer cell panel viability, ATPlite luminescence, 48 h; series mostly up to 57.5 µM. In short, it runs like this:
as §3

Assay [10] has as its system CASKI. The assay is described as above. The following applies: Gynecologic cancer cell panel viability, ATPlite luminescence, 48 h; series mostly up to 57.5 µM. In short, it runs like this:
as §3

For assay [11], the system named is Es-2. Described as above. The following applies: Gynecologic cancer cell panel viability, ATPlite luminescence, 48 h; series mostly up to 57.5 µM. In short, it runs like this: as §3
The subject of assay [12] is HeLa. The description is as above. The following applies: Gynecologic cancer cell panel viability, ATPlite luminescence, 48 h; series mostly up to 57.5 µM. An outline of the steps:
as §3

In assay [13] the test system is Hek293T. Described as above. Conditions: Gynecologic cancer cell panel viability, ATPlite luminescence, 48 h, control line for the selectivity index; series mostly up to 57.5 µM. In short, it runs like this:
as §3

Assay [14] relates to JEG-3. The assay is described as above. The following applies: Gynecologic cancer cell panel viability, ATPlite luminescence, 48 h; series mostly up to 57.5 µM. In short, it runs like this:
as §3

Assay [15] concerns OV90. The assay is described as above. Conditions: Gynecologic cancer cell panel viability, ATPlite luminescence, 48 h; series mostly up to 57.5 µM. An outline of the steps: as §3

For the compound `C=C(C)[C@@H]1CC[C@]2(C(=O)O)CC[C@]3(C)C(CCC4[C@]5(C)C(CC[C@]43C)C(C)(C)[C@@H](O)[C@@H]5C(=O)O)C12` (stereo partly drawn), the compound was called inactive in assay [1], in [3], in assay [4], in assay [5] and in assay [10]. In addition, the max response in assay [2] was -0.322%. In addition, the outcome in assay [6] and in assay [7] was “inactive [at 17.4 µM]” each time. Also, the Potency entry in [8], in assay [9], in assay [11], in assay [12], in [13] and in assay [14] was “inactive” throughout. In addition, the Potency result in [15] was “inactive”.
Regarding `NC[C@@H]1O[C@@H](O[C@@H]2[C@@H](O[C@@H]3O[C@H](CO)[C@@H](O)[C@H]3O)[C@H](O)[C@@H](N)C[C@H]2N)[C@@H](N)[C@H](O)[C@H]1O`, the result in assay [1], in assay [3], in [4] and in assay [5] was inactive. The max response in [2] is -4.01%. Besides, the outcome in [6] and in [7] was “inactive [at 9.27 µM]” each time. The activity change, negative = cytotoxicity in [8] was 8.18% [at 11.6 µM]; in assay [10] it was 0.509% [at 11.6 µM]; in assay [11], 6.5% [at 11.6 µM]; in assay [12], 15.1% [at 11.6 µM]; in assay [13], 17.2% [at 11.6 µM]; in assay [14], 7.01% [at 11.6 µM]. In assay [15], the activity change, negative = cytotoxicity is 0.365% [at 11.6 µM].
As to `COC(=O)c1[nH]c(=O)c2ccccc2c1-c1ccc[nH]1`, the outcome in [1], in [3], in assay [4], in assay [5], in assay [6] and in assay [7] was inactive. Moreover, the outcome in assay [10] was inactive. Besides, the Potency in assay [2] was 20.6 µM (active). Also, the Potency result in assay [8], in assay [9], in assay [12], in assay [14] and in [15] was “inactive” in each case.
Take `CC(C)(O)C1CC=C(C(=O)OC[C@H]2O[C@@H](OC(=O)C3=CCC(C(C)(C)O)CC3)[C@H](O)[C@@H](O)[C@@H]2O)CC1` (stereo partly drawn): the figures for the max response in assay [1], in [2] and in assay [4] were 3.51%, 1.77% and 9.42%, respectively. In addition, the outcome in assay [3], in [5] and in [10] was inactive. Further, the outcome in assay [6] and in [7] was “inactive [at 17.4 µM]” throughout. The Potency result in assay [8], in assay [11], in [12], in [13], in assay [14] and in [15] was “inactive” throughout.
For `COc1ccc(C2(O)c3c(ccc4c3OC(C)(CCC=C(C)C)C=C4)NC(=O)C2OC)cc1` (stereo not drawn), the call in [1], in [3] and in [5] was inactive. Besides, the max response in assay [2] is -6.81%; in assay [4], 5.8%. Also, the outcome in [6] and in [7] was “inactive [at 17.4 µM]” each time. Also, the Potency entry in assay [8], in [9], in assay [11], in [12], in assay [13] and in assay [14] was “inactive” in each case. Moreover, the Potency result in [15] is “inactive”.
Regarding `O=C(Nc1ccccc1)Nc1ccc(-c2ccc(C(=O)C3CCCC3C(=O)O)cc2)cc1` (stereo not drawn), the figures for the max response in assay [1] and in assay [2] were -3.37% and -9.05%, respectively. The compound was called inactive in assay [3], in [4], in assay [5], in assay [6], in assay [7] and in [10]. Further, the Potency entry in [8], in assay [11], in assay [12], in assay [13], in assay [14] and in [15] was “inactive” throughout.
For `C/C1=C\CC(C)(C)/C=C/C/C(C(=O)O)=C/CC1`, the figures for the max response in assay [1], in assay [2] and in assay [4] were -3%, -13.3% and -12.2%, respectively. In addition, the compound was called inactive in [3], in [5], in assay [6], in assay [7] and in [10]. Further, the Potency entry in [8], in assay [9], in [11], in assay [12], in assay [13] and in assay [15] was “inactive” each time.
Consider `C[C@@H]1C[C@@H](O)[C@@]23CO[C@]2(CO)C[C@@H](O)CC3[C@@]12CC(c1ccoc1)OC2=O` (stereo partly drawn), for which the figures for the max response in assay [1] and in [2] were -3.28% and 0.731%, respectively. The call in [3], in assay [4], in assay [5], in [6], in assay [7] and in assay [10] was inactive. In addition, the Potency result in [8], in [11], in [12], in assay [13] and in [14] was “inactive” each time.
On to `COc1cc(/C=C/C(=O)O)ccc1O[C@@H]1O[C@H](CO)[C@@H](O)[C@H](O)[C@H]1O[C@@H]1OC[C@](O)(CO)[C@H]1O`, for which the outcome in assay [1], in assay [3], in assay [5] and in [10] was inactive. Further, the max response in assay [2] was -3.47%; in [4], 0.854%. Also, the outcome in assay [6] and in assay [7] was “inactive [at 17.4 µM]” each time. Besides, the Potency entry in assay [8], in assay [9], in [11], in assay [12], in assay [13] and in assay [14] was “inactive” throughout. For the same compound, in assay [15], the Potency entry was “inactive”.
`COc1cc(C2OCC3(O)C(c4ccc(O[C@@H]5O[C@H](CO)[C@@H](O)[C@H](O)[C@H]5O)c(OC)c4)OCC23O)ccc1O` (stereo partly drawn): the result in assay [1], in assay [3], in assay [5] and in assay [10] was inactive. The max response in assay [2] is -0.768%; in assay [4], 7.65%. Further, the outcome in [6] and in assay [7] was “inactive [at 17.4 µM]” in each case. Further, the Potency entry in assay [8], in [9], in assay [11], in [12], in assay [14] and in assay [15] was “inactive” in each case.
As to `C[C@@H]1CC2OC(=O)C3=C2C(CCC3O)[C@@]12C[C@@H](c1ccoc1)OC2=O` (stereo partly drawn), the values for the max response in [1] and in assay [2] were -0.741% and 2.79%, respectively. In addition, the compound was classed as inactive in assay [3], in assay [4], in assay [5], in assay [6], in [7] and in assay [10]. Besides, the Potency result in assay [8], in [9], in assay [11], in [12], in assay [13] and in [14] was “inactive” throughout. Also, the Potency entry in assay [15] was “inactive”.
For the compound `C=CC(C)(C)C12Nc3c(ccc4c3OC(C)(C)C=C4)C1(O)CC1C(=O)N3CCCC3C(=O)N12` (stereo not drawn), the max response in [1] was 0.0002%; in [2], -7.42%. The call in assay [3], in [4], in [5] and in assay [10] was inactive. Also, the outcome in assay [6] and in assay [7] was “inactive [at 17.4 µM]” throughout. Further, the Potency result in assay [8], in [11], in [12], in assay [13], in [14] and in assay [15] was “inactive” in each case.
In the case of `C=C1[C@H](OC(C)=O)[C@H]2[C@@H](OC(C)=O)C(C)C[C@]2(OC(C)=O)C(=O)[C@H](C)/C=C/C(C)(C)C(=O)[C@H](OC(=O)C(C)C)[C@H]1OC(C)=O` (stereo partly drawn), the max response in [1] is 2.65%; in [2], -3.57%. The result in assay [3], in assay [4], in assay [5] and in [10] was inactive. The outcome in assay [6] and in [7] was “inactive [at 17.4 µM]” each time. Further, the Potency result in [8], in assay [9], in [11], in [13], in assay [14] and in assay [15] was “inactive” each time.
